The chains are these.
B1: Caulobacter ParB omega fusion; a variant is named by its letters at X, in order, B8GW30 (parent)
chain: MESVVVGEPGMSEGRRGLGRGLSALLGEVDAAPAQAPGEQLGGSREAPIEILQRNPDQPRRTFREEDLEDLSNSIREKGVLQPILVRPSPDTAGEYQIVAGERAWRAAQRAGLKTVPIMVRELDDLAVLEIGIIENVQRADLNVLEEALSYKVLMEKFERTQENIAQTIGKSXSHVANXMRLLXLPDEVQSYLVSGELTAXHARAIAAAADPVALAKQIIEGGLSVRETEALARKAPNLSAGKSKGGRPPRVKDTDTQALESDLSSVLGLDVSIDHRGSTGTLTITYATLEQLDDLCNRLTRGI

Whole data set: some 81,000 sequences, median “one-hybrid fitness for binding parS DNA” near -0.17, cut for the highest 2% near 0.51. The full list was thinned out, with the highest values kept by preference.

Variants of B1 are the subject of this experiment. The experiment in a line: one-hybrid fitness for binding parS DNA (scaled: cognate 1, non-cognate 0); higher = stronger binding. Conditions: with parS DNA site. Put shortly:
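In E. coli USO, a HIS3 reporter with its site placed 19 bp from the promoter was used to select Caulobacter ParB variants randomised at four specificity codons. Growth lasted 48 hours at 37°C on histidine-free M9 containing 0.1 mM IPTG and 5 mM 3-AT. Fitness was taken as the log change in variant-to-wild-type read ratio from Illumina sequencing of pre- and post-selection plasmids, rescaled between the non-cognate and cognate sites.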
For the variant SDQF, the “one-hybrid fitness for binding parS DNA” value is not above 0.2.
As for ENRG, the “one-hybrid fitness for binding parS DNA” value is not above 0.2.
In the case of CYNT, the “one-hybrid fitness for binding parS DNA” value was not above 0.2.
For LSAC, the “one-hybrid fitness for binding parS DNA” value was not above 0.2.
With TCKK, the “one-hybrid fitness for binding parS DNA” value is not above 0.2.
Next, CTYA: not above 0.2.
Turning to TRDK, the “one-hybrid fitness for binding parS DNA” value is not above 0.2.
Regarding RFSC, the “one-hybrid fitness for binding parS DNA” value amounted to 0.935.
Take RFHC: the “one-hybrid fitness for binding parS DNA” value was found to be 0.925.
Turning to DFHC, the “one-hybrid fitness for binding parS DNA” value was not above 0.2.
Regarding RFCC, the “one-hybrid fitness for binding parS DNA” value came out at 0.87.
Next, RFYN: 0.357; NFHC: not above 0.2.
Turning to RFYC, the “one-hybrid fitness for binding parS DNA” value worked out at 0.867.
For the variant NFCC, the “one-hybrid fitness for binding parS DNA” value is not above 0.2.
In the case of RFCD, the “one-hybrid fitness for binding parS DNA” value was not above 0.2.
On to DFSC, for which the “one-hybrid fitness for binding parS DNA” value is not above 0.2.
Consider RFSD, for which the “one-hybrid fitness for binding parS DNA” value was not above 0.2.
In the case of DFYC, the “one-hybrid fitness for binding parS DNA” value was not above 0.2.
For the variant WVLH, the “one-hybrid fitness for binding parS DNA” value is not above 0.2.
As to GNCC, the “one-hybrid fitness for binding parS DNA” value is not above 0.2.
As to TRHF, the “one-hybrid fitness for binding parS DNA” value is not above 0.2.
Turning to VVNG, the “one-hybrid fitness for binding parS DNA” value was not above 0.2.
On to TLTV, for which the “one-hybrid fitness for binding parS DNA” value is not above 0.2.
Regarding PSGP, the “one-hybrid fitness for binding parS DNA” value was not above 0.2.
Regarding WTLF, the “one-hybrid fitness for binding parS DNA” value is not above 0.2.
For the variant RFKH, the “one-hybrid fitness for binding parS DNA” value is 0.252.
Regarding RFKS, the “one-hybrid fitness for binding parS DNA” value is 0.9.
Next, RFVS: 0.892.
For RFKN, the “one-hybrid fitness for binding parS DNA” value was 0.441.
RFVH: the “one-hybrid fitness for binding parS DNA” value is not above 0.2.
In the case of RFVD, the “one-hybrid fitness for binding parS DNA” value was not above 0.2.
On to VTDM, for which the “one-hybrid fitness for binding parS DNA” value was not above 0.2.
On to VYTF, for which the “one-hybrid fitness for binding parS DNA” value is not above 0.2.
Consider PGDI, for which the “one-hybrid fitness for binding parS DNA” value is not above 0.2.
As for KILR, the “one-hybrid fitness for binding parS DNA” value was not above 0.2.
In the case of RKFS, the “one-hybrid fitness for binding parS DNA” value was determined as 0.927.
Regarding RKFP, the “one-hybrid fitness for binding parS DNA” value was not above 0.2.
As to RKFN, the “one-hybrid fitness for binding parS DNA” value came out at 0.295.
Take RKAD: the “one-hybrid fitness for binding parS DNA” value is not above 0.2.
On to RKAS, for which the “one-hybrid fitness for binding parS DNA” value was 0.832.
Take RKAP: the “one-hybrid fitness for binding parS DNA” value is not above 0.2.
For QHMA, the “one-hybrid fitness for binding parS DNA” value was not above 0.2.
With SVPY, the “one-hybrid fitness for binding parS DNA” value is not above 0.2.
Next, WRWT: not above 0.2; FLPQ: not above 0.2.
On to WSPS, for which the “one-hybrid fitness for binding parS DNA” value is not above 0.2.
Regarding QVPW, the “one-hybrid fitness for binding parS DNA” value was not above 0.2.
As for RLAP, the “one-hybrid fitness for binding parS DNA” value is not above 0.2.
On to RLFS, for which the “one-hybrid fitness for binding parS DNA” value was found to be 1.03.
With RLAS, the “one-hybrid fitness for binding parS DNA” value worked out at 1.
Next, RLFD: not above 0.2; RLFN: 0.395.
Take RLAH: the “one-hybrid fitness for binding parS DNA” value is not above 0.2.
Regarding HRSG, the “one-hybrid fitness for binding parS DNA” value was determined as 0.277.
Next, QDER: not above 0.2.
Next, QMYS: not above 0.2; YWTY: not above 0.2; IAWK: not above 0.2.
Turning to PACN, the “one-hybrid fitness for binding parS DNA” value is not above 0.2.
Next, RQKF: 0.328; RQVT: 0.678; RQVH: not above 0.2.
Regarding RQVP, the “one-hybrid fitness for binding parS DNA” value was not above 0.2.
As for RQKT, the “one-hybrid fitness for binding parS DNA” value was 0.819.
Next, RQKQ: not above 0.2; FSNE: not above 0.2; TTGM: not above 0.2.
For ILAP, the “one-hybrid fitness for binding parS DNA” value is not above 0.2.
ELIG: the “one-hybrid fitness for binding parS DNA” value is not above 0.2.
For the variant HFGL, the “one-hybrid fitness for binding parS DNA” value is not above 0.2.
For DNSG, the “one-hybrid fitness for binding parS DNA” value was not above 0.2.
For DNPA, the “one-hybrid fitness for binding parS DNA” value was not above 0.2.
Regarding RHIH, the “one-hybrid fitness for binding parS DNA” value is not above 0.2.
As for RSPT, the “one-hybrid fitness for binding parS DNA” value stood at 0.372.
Turning to RPIT, the “one-hybrid fitness for binding parS DNA” value is not above 0.2.
Regarding REIT, the “one-hybrid fitness for binding parS DNA” value is not above 0.2.
With RCIT, the “one-hybrid fitness for binding parS DNA” value came out at 0.78.
On to RSIT, for which the “one-hybrid fitness for binding parS DNA” value was 0.628.
Turning to RGIT, the “one-hybrid fitness for binding parS DNA” value worked out at 0.278.
Consider RHIT, for which the “one-hybrid fitness for binding parS DNA” value was 0.581.
Consider RHPT, for which the “one-hybrid fitness for binding parS DNA” value was 0.336.
In the case of YPCV, the “one-hybrid fitness for binding parS DNA” value was not above 0.2.
For ALRC, the “one-hybrid fitness for binding parS DNA” value is not above 0.2.
With TRWA, the “one-hybrid fitness for binding parS DNA” value is not above 0.2.
Next, AHIG: not above 0.2; RVGF: 0.254.
In the case of RVSC, the “one-hybrid fitness for binding parS DNA” value was 0.977.
Next, RVSH: not above 0.2; RVQK: not above 0.2.
Next, RVQC: 0.983; RVGM: 0.306.
On to RVWC, for which the “one-hybrid fitness for binding parS DNA” value worked out at 0.963.
Next, RVWM: 0.344.
For RVQM, the “one-hybrid fitness for binding parS DNA” value came out at 0.278.
Consider RVWY, for which the “one-hybrid fitness for binding parS DNA” value stood at 0.49.
Next, RVGC: 0.934.
In the case of RVSD, the “one-hybrid fitness for binding parS DNA” value is not above 0.2.
For PWHI, the “one-hybrid fitness for binding parS DNA” value is not above 0.2.
For the variant EAGG, the “one-hybrid fitness for binding parS DNA” value was not above 0.2.
As for TACV, the “one-hybrid fitness for binding parS DNA” value was not above 0.2.
Regarding YPGR, the “one-hybrid fitness for binding parS DNA” value is not above 0.2.
As to TVMC, the “one-hybrid fitness for binding parS DNA” value is not above 0.2.
In the case of GENW, the “one-hybrid fitness for binding parS DNA” value was not above 0.2.
As for CIYR, the “one-hybrid fitness for binding parS DNA” value was not above 0.2.
For METI, the “one-hybrid fitness for binding parS DNA” value was not above 0.2.
For RVYM, the “one-hybrid fitness for binding parS DNA” value was 0.314.
Next, RVRP: not above 0.2; RVYC: 0.991; RVYQ: not above 0.2.
As for RVLF, the “one-hybrid fitness for binding parS DNA” value came out at 0.259.
Next, RVCN: 0.438; RVCC: 0.966; RVRH: 0.203.
With RVLC, the “one-hybrid fitness for binding parS DNA” value was 0.958.
Turning to RVLK, the “one-hybrid fitness for binding parS DNA” value is not above 0.2.
For RVCP, the “one-hybrid fitness for binding parS DNA” value was not above 0.2.
With RVRC, the “one-hybrid fitness for binding parS DNA” value is 0.851.
MFWG: the “one-hybrid fitness for binding parS DNA” value was not above 0.2.
Next, QASK: not above 0.2.
Take RCDK: the “one-hybrid fitness for binding parS DNA” value was not above 0.2.
As for QSQF, the “one-hybrid fitness for binding parS DNA” value was not above 0.2.
Next, PAVG: not above 0.2; THLD: not above 0.2; KYFM: not above 0.2.
With RVHC, the “one-hybrid fitness for binding parS DNA” value worked out at 0.965.
As to RVHM, the “one-hybrid fitness for binding parS DNA” value is 0.314.
Take RVHY: the “one-hybrid fitness for binding parS DNA” value was 0.481.
For the variant LVSM, the “one-hybrid fitness for binding parS DNA” value is not above 0.2.
Turning to LKVQ, the “one-hybrid fitness for binding parS DNA” value is not above 0.2.
Next, LEMF: not above 0.2.
In the case of FCHS, the “one-hybrid fitness for binding parS DNA” value is not above 0.2.
Next, SKPK: not above 0.2.
As to RPPC, the “one-hybrid fitness for binding parS DNA” value was not above 0.2.
For the variant RMPP, the “one-hybrid fitness for binding parS DNA” value is not above 0.2.
For the variant RMIL, the “one-hybrid fitness for binding parS DNA” value is not above 0.2.
With RMPC, the “one-hybrid fitness for binding parS DNA” value is 0.725.
For the variant RCPC, the “one-hybrid fitness for binding parS DNA” value is 0.698.
RMIM: the “one-hybrid fitness for binding parS DNA” value was found to be 0.324.
As to RSPC, the “one-hybrid fitness for binding parS DNA” value is 0.421.
Next, RMPF: not above 0.2.
Regarding RMIC, the “one-hybrid fitness for binding parS DNA” value turned out to be 0.926.
Take EAKD: the “one-hybrid fitness for binding parS DNA” value was not above 0.2.
As to TVNA, the “one-hybrid fitness for binding parS DNA” value was not above 0.2.
For CNTL, the “one-hybrid fitness for binding parS DNA” value was not above 0.2.
Turning to RLKD, the “one-hybrid fitness for binding parS DNA” value is not above 0.2.
On to RLVS, for which the “one-hybrid fitness for binding parS DNA” value came to 1.03.
Next, RLVH: 0.223; RLKN: 0.458.
Next, RLKS: 0.851; RLVN: 0.4.
AHEK: the “one-hybrid fitness for binding parS DNA” value was not above 0.2.
Next, MWPC: not above 0.2.

These data come from a collection of fitness landscapes (doi:10.1016/j.celrep.2020.107928).
